# Data: PubChem BioAssay (NCI)
# About 79,000 compounds went through this panel and 15% of them were active in at least one assay; those are over-represented in the sample as a whole. Values without a mark were called inactive. The source made the active and inactive calls. Rule as the data show it: active = growth inhibition above about 70%; inactive = the rest.
# How the values were obtained:
# [1] = NCI Yeast Anticancer Drug Screen. Data for the rad52 strain (AID 147);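 also: 0% = growth of vehicle-treated control cultures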; conditions: S. cerevisiae rad52 mutant growth inhibition, stronger effect = higher value
# How it was run: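 Measured: yeast growth inhibition. System: strain with a defined DNA damage repair alteration. Reference: vehicle-treated control cultures.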
# [2] = NCI Yeast Anticancer Drug Screen. Data for the wt1 strain (AID 149);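 also: 0% = growth of vehicle-treated wt1 cultures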; conditions: S. cerevisiae wt1 strain (SPY 50644) growth inhibition, stronger effect = higher value
# How it was run: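 wt1 yeast, compound-treated; % growth inhibition vs vehicle control.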
# [3] = NCI Yeast Anticancer Drug Screen. Data for the rad50EPP+ strain (AID 151);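 also: 0% = growth of vehicle-treated control cultures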; conditions: S. cerevisiae rad50 mutant strain, stronger effect = higher value
# How it was run: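 One strain with a rad50 alteration (rad50EPP+) was compound-treated, its growth then compared to that of vehicle controls.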
# [4] = NCI Yeast Anticancer Drug Screen. Data for the mgt1 strain (AID 153); conditions: S. cerevisiae mgt1 mutant growth inhibition, stronger effect = higher value
# How it was run: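 After exposure of the mgt1 yeast mutant to compound, growth was measured and reported as inhibition compared with vehicle controls.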
# [5] = NCI Yeast Anticancer Drug Screen. Data for the rad50 strain (AID 155);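 also: 0% = growth of vehicle-only cultures of the same strain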; conditions: S. cerevisiae rad50 strain growth inhibition, stronger effect = higher value
# How it was run: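 Genetically altered yeast (DNA repair pathway); compound treatment; growth inhibition vs vehicle ctrl.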
# [6] = NCI Yeast Anticancer Drug Screen. Data for the mec2-1 strain (AID 157); conditions: S. cerevisiae mec2-1 strain, stronger effect = higher value
# How it was run: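 Test agents were screened against the mec2-1 yeast strain, with defined DNA repair or cell cycle alteration. Growth was scored as inhibition against vehicle-only controls.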
# [7] = NCI Yeast Anticancer Drug Screen. Data for the rad14 strain (AID 159);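 also: 0% = growth of vehicle-treated control cultures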; conditions: S. cerevisiae rad14 strain growth inhibition, stronger effect = higher value
# How it was run: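 Test compounds were applied to a repair-deficient yeast strain. Its growth was then compared with that of cultures given vehicle alone, and inhibition was expressed relative to those controls.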
# [8] = NCI Yeast Anticancer Drug Screen. Data for the sgs1 mgt1 strain (AID 161);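 also: 0% = growth of cultures given vehicle only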; conditions: S. cerevisiae sgs1 mgt1 strain, stronger effect = higher value
# How it was run: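 Test agents were incubated with a DNA-repair-mutant yeast strain. Growth was then read and compared against vehicle-treated controls.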
# [9] = NCI Yeast Anticancer Drug Screen. Data for the CLN2oe strain (AID 163);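 also: 0% = growth of vehicle-only control cultures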; conditions: S. cerevisiae CLN2oe strain, stronger effect = higher value
# How it was run: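 Here, growth inhibition in a cell-cycle-altered yeast strain after compound exposure was quantified against vehicle control growth.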
# [10] = NCI Yeast Anticancer Drug Screen. Data for the cln2 rad14 strain (AID 165);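 also: 0% = growth equal to vehicle treated cultures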; conditions: S. cerevisiae cln2 rad14 strain, stronger effect = higher value
# How it was run: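 Growth of compound-exposed yeast (cln2 rad14 genotype) measured and expressed as inhibition relative to vehicle.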
# [11] = NCI Yeast Anticancer Drug Screen. Data for the bub3 strain (AID 167); conditions: S. cerevisiae bub3 mutant strain, stronger effect = higher value
# How it was run: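 Yeast carrying a defined mutation is treated with each compound, and growth is compared with that of vehicle-exposed cells to give inhibition.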
# [12] = NCI Yeast Anticancer Drug Screen. Data for the wt2 strain (AID 169);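 also: 0% = growth of vehicle-treated yeast cultures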; conditions: S. cerevisiae wt2 strain growth inhibition, stronger effect = higher value
# How it was run: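 Genetically defined yeast strains from a DNA-repair/cell-cycle panel were used. Compound-exposed yeast growth was measured, and the inhibition was calculated relative to vehicle treatment.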
# [13] = NCI Yeast Anticancer Drug Screen. Data for the sgs1 strain (AID 173);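 also: 0% = growth of vehicle-only control cultures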; conditions: S. cerevisiae sgs1 mutant, stronger effect = higher value
# How it was run: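 Relative growth inhibition, referenced to vehicle, was determined in a yeast strain with a defined alteration affecting DNA damage repair or cell cycle control after compound exposure.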
# [14] = NCI Yeast Anticancer Drug Screen. Data for the mlh1 rad18 strain (AID 175); conditions: S. cerevisiae mlh1 rad18 strain growth inhibition, stronger effect = higher value
# How it was run: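 In this whole-cell yeast screen, a strain with altered DNA damage repair is challenged with compound, and its growth is measured against matched vehicle-treated controls.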
# [15] = at 5.0 µM (retest, dose inferred, filed as 0.5)
# [16] = at 50.0 µM (retest, dose inferred, filed as 5.0)
smiles,measurement,setting,value
c1cc(-c2sc(-c3ccncc3)c(-c3ccncc3)c2-c2ccncc2)ccn1,growth inhibition,[1]; at 1.2 µM,4%
same,growth inhibition,[1]; at 3.7 µM,17%
same,growth inhibition,[1]; at 11.0 µM,63%
same,growth inhibition,[1]; at 33.0 µM,91% (active)
same,growth inhibition,[1]; at 100.0 µM,97% (active)
same,growth inhibition,[2]; at 1.2 µM,2%
same,growth inhibition,[2]; at 3.7 µM,-1%
same,growth inhibition,[2]; at 11.0 µM,0%
same,growth inhibition,[2]; at 33.0 µM,12%
same,growth inhibition,[2]; at 100.0 µM,58%
same,growth inhibition,[3]; at 1.2 µM,5%
same,growth inhibition,[3]; at 3.7 µM,18%
same,growth inhibition,[3]; at 11.0 µM,34%
same,growth inhibition,[3]; at 33.0 µM,68%
same,growth inhibition,[3]; at 100.0 µM,82% (active)
same,growth inhibition,[4]; at 1.2 µM,0%
same,growth inhibition,[4]; at 3.7 µM,2%
same,growth inhibition,[4]; at 11.0 µM,2%
same,growth inhibition,[4]; at 33.0 µM,25%
same,growth inhibition,[4]; at 100.0 µM,87% (active)
same,growth inhibition,[5]; at 1.2 µM,10%
same,growth inhibition,[5]; at 3.7 µM,19%
same,growth inhibition,[5]; [15],12%
same,growth inhibition,[5]; at 11.0 µM,69%
same,growth inhibition,[5]; at 33.0 µM,90% (active)
same,growth inhibition,[5]; [16],81% (active)
same,growth inhibition,[5]; at 50.0 µM,96.3% (active)
same,growth inhibition,[5]; at 100.0 µM,96% (active)
same,growth inhibition,[6]; at 1.2 µM,3%
same,growth inhibition,[6]; at 3.7 µM,3%
same,growth inhibition,[6]; [15],-5%
same,growth inhibition,[6]; at 11.0 µM,11%
same,growth inhibition,[6]; at 33.0 µM,46%
same,growth inhibition,[6]; [16],0%
same,growth inhibition,[6]; at 50.0 µM,21.1%
same,growth inhibition,[6]; at 100.0 µM,93% (active)
same,growth inhibition,[7]; at 1.2 µM,3%
same,growth inhibition,[7]; at 3.7 µM,-4%
same,growth inhibition,[7]; at 11.0 µM,5%
same,growth inhibition,[7]; at 33.0 µM,26%
same,growth inhibition,[7]; at 100.0 µM,75% (active)
same,growth inhibition,[8]; [15],-5%
same,growth inhibition,[8]; [16],50%
same,growth inhibition,[8]; at 50.0 µM,46.8%
same,growth inhibition,[9]; at 1.2 µM,-7%
same,growth inhibition,[9]; at 3.7 µM,1%
same,growth inhibition,[9]; at 11.0 µM,-1%
same,growth inhibition,[9]; at 33.0 µM,25%
same,growth inhibition,[9]; at 100.0 µM,89% (active)
same,growth inhibition,[10]; [15],-48%
same,growth inhibition,[10]; [16],5%
same,growth inhibition,[10]; at 50.0 µM,45.6%
same,growth inhibition,[11]; at 1.2 µM,1%
same,growth inhibition,[11]; at 3.7 µM,7%
same,growth inhibition,[11]; [15],-12%
same,growth inhibition,[11]; at 11.0 µM,25%
same,growth inhibition,[11]; at 33.0 µM,54%
same,growth inhibition,[11]; [16],18%
same,growth inhibition,[11]; at 50.0 µM,51.1%
same,growth inhibition,[11]; at 100.0 µM,89% (active)
same,growth inhibition,[12]; at 1.2 µM,0%
same,growth inhibition,[12]; at 3.7 µM,0%
same,growth inhibition,[12]; at 11.0 µM,0%
same,growth inhibition,[12]; at 33.0 µM,17%
same,growth inhibition,[12]; at 100.0 µM,79% (active)
same,growth inhibition,[13]; at 1.2 µM,3%
same,growth inhibition,[13]; at 3.7 µM,7%
same,growth inhibition,[13]; at 11.0 µM,15%
same,growth inhibition,[13]; at 33.0 µM,42%
same,growth inhibition,[13]; at 100.0 µM,77% (active)
same,growth inhibition,[14]; [15],2%
same,growth inhibition,[14]; [16],46%
same,growth inhibition,[14]; at 50.0 µM,79.7% (active)
BrC1C2CCC3OC3C12 (stereo not drawn),growth inhibition,[1]; at 1.2 µM,3%
same,growth inhibition,[1]; at 3.7 µM,16%
same,growth inhibition,[1]; at 11.0 µM,97% (active)
same,growth inhibition,[1]; at 33.0 µM,99% (active)
same,growth inhibition,[1]; at 100.0 µM,99% (active)
same,growth inhibition,[2]; at 1.2 µM,0%
same,growth inhibition,[2]; at 3.7 µM,1%
same,growth inhibition,[2]; at 11.0 µM,96% (active)
same,growth inhibition,[2]; at 33.0 µM,98% (active)
same,growth inhibition,[2]; at 100.0 µM,99% (active)
same,growth inhibition,[3]; at 1.2 µM,9%
same,growth inhibition,[3]; at 3.7 µM,27%
same,growth inhibition,[3]; at 11.0 µM,70% (active)
same,growth inhibition,[3]; at 33.0 µM,89% (active)
same,growth inhibition,[3]; at 100.0 µM,96% (active)
same,growth inhibition,[4]; at 1.2 µM,2%
same,growth inhibition,[4]; at 3.7 µM,3%
same,growth inhibition,[4]; at 11.0 µM,77% (active)
same,growth inhibition,[4]; at 33.0 µM,99% (active)
same,growth inhibition,[4]; at 100.0 µM,99% (active)
same,growth inhibition,[5]; at 1.2 µM,3%
same,growth inhibition,[5]; at 3.7 µM,7%
same,growth inhibition,[5]; [15],41%
same,growth inhibition,[5]; at 11.0 µM,92% (active)
same,growth inhibition,[5]; at 33.0 µM,97% (active)
same,growth inhibition,[5]; [16],99% (active)
same,growth inhibition,[5]; at 50.0 µM,99.5% (active)
same,growth inhibition,[5]; at 100.0 µM,98% (active)
same,growth inhibition,[6]; at 1.2 µM,0%
same,growth inhibition,[6]; at 3.7 µM,5%
